Results filed as inconclusive are left out. Entries that show only a call come without a potency. The source made the active and inactive calls. Calls come from the whole dose curve; as a rule, active = well fitted cell-killing curve with a large enough effect in the repeat runs; inconclusive = weak or mixed curves, or effect the other way; inactive = flat fitted curve, though single readings scatter.
Test: qHTS assay to identify small molecule antagonists of the constitutive androstane receptor (CAR) signaling pathway - cell viability counter screen (AID 1224837); note: nearly all actives have a fitted effect of over 45% in size
Conditions: HepG2-CYP2B6-hCAR viability, CellTiter-Fluor, 23 h, co-treated with 50 nM CITCO; series mostly up to 92.4 µM
Source text: National Center for Advancing Translational Sciences [NCATS]
NIH Chemical Genomics Center [NCGC]
U.S. Environmental Protection Agency [EPA]
National Institutes of Environmental Health Sciences [NIEHS]
National Toxicology Program [NTP]
U.S. Food and Drug Administration [FDA]
The constitutive androstane receptor (CAR) is a nuclear receptor which regulates multiple drug metabolizing enzymes (DMEs) and transporters. Activating CAR will generally increase the transcription and subsequent translation of CYP2B6 and CYP3A4. These two DMEs represent about 50% of the drug metabolizing potential in the body. When CAR is deactivated, the metabolizing potential in the body will decrease, subsequently increasing the toxicity in the body or lowering the therapeutic potential of a pro-drug. Recently, there have also been studies performed indicating CARs role in energy metabolism and cancer therapy. Therefore, inhibiting CARs activity could have a potential effect on diabetes and cancer. Identifying environmental toxins and compounds which modulate CAR, through the use of the Tox21 10K compound collection, will be an important step in determining the toxicity and potential therapeutic effects these factors will have on the human body. To differentiate true CAR antagonists from cytotoxic substances, the assay is multiplexed with a cell viability assay.
Tox21 Assay Protocol Summary:
A double-stable (hCAR and CYP2B6-2.2kb) transfected cell line, derived from human hepatoma (HepG2) cells, was utilized for the duration of the quantitative high-throughput screens. The HepG2-CYP2B6-hCAR cells were dispensed at 2500 cells/4 uL/well in 1536-well white solid bottom plates using a Multidrop Combi. After the assay plates were incubated at 37 C/5% CO2 for 4 hrs, 23 nL of compounds at 15 concentrations (from 5-48 columns) or positive control (from 1 to 4 columns) were transferred to the assay plates using a Pintool station. One uL of CITCO (final concentration = 50 nM) was added, using a Flying Reagent Dispenser, inside each well. After a 23 hr incubation period at 37 C/5% CO2, 1 uL of CellTiter-Fluor reagent was added into each well of the assay plates using a Flying Reagent Dispenser. The fluorescence intensity in the plates was then measured using a ViewLux plate reader.
Potency is the fitted concentration of half-maximal effect.

| SMILES | Potency |
| --- | --- |
| O=c1[nH]sc2cc(Cl)ccc12 | inactive |
| O=C(N/N=C/c1ccccc1O)c1ccncc1 | inactive |
| NNc1nc(-c2ccc(N)cc2)cs1 | inactive |
| OC1(c2ccc(Cl)c(C(F)(F)F)c2)CCN(CCCC(c2ccc(F)cc2)c2ccc(F)cc2)CC1 | 13.3 µM (active) |
| CCCCCCCCCCCCCCCC(=O)OC[C@H](O)[C@H]1OC(=O)C(O)=C1O | inactive |
| Cc1c(C)c2c(c(C)c1O)CCC(C)(COc1ccc(CC3SC(=O)NC3=O)cc1)O2 (stereo not given) | inactive |
| CCCCCCCC/C=C\CCCCCCCCOCCO | 31.6 µM (active) |
| CC(C)c1ccc2c(c1)CC[C@H]1[C@](C)(CN)CCC[C@]21C | 68.6 µM (active) |
| O=c1c(-c2ccccc2)c1-c1ccccc1 | inactive |
| Nc1c2ccccc2nc2ccccc12 | inactive |
| Cc1cccc(N(C)C(=S)Oc2ccc3c(c2)C2CCC3C2)c1 (stereo not given) | inactive |
| Cc1cc(CCN2CCN(c3nsc4ccccc34)CC2)cc2c1NC(=O)CC2(C)C | 54.5 µM (active) |
| CCCCCCCCCCCCCCCCCC[N+](C)(C)C | 54.6 µM (active) |
| Cc1nc(-c2ccc3c(c2)CCN(CCC2CCC(NC(=O)/C=C/c4ccc(F)cc4)CC2)CC3)no1 (stereo not given) | inactive |
| Cc1ccc2oc(CN(Cc3ccccc3)C(=O)Nc3c(F)cc(F)cc3F)c(-c3ccc(Cl)cc3)c2c1 | inactive |
| COc1ccc(C(=O)/C(Br)=C\C(=O)O)cc1 | inactive |
| CC(C)(C)c1ccc(C(=O)O)cc1 | inactive |
| CC(C)OC(=O)c1cc2c(OCC(O)CNC(C)(C)C)cccc2[nH]1 (stereo not given) | inactive |
| Oc1cccc2cc3cccc(O)c3c(O)c12 | inactive |
| CCCCCCCCCCC=O | inactive |

| SMILES | Potency |
| --- | --- |
| OCc1c[nH]c2ccccc12 | inactive |
| CCN(C(=O)N(CC)c1ccccc1)c1ccccc1 | inactive |
| N=C1C=CC(=C(c2ccc(N)cc2)c2ccc(N)cc2)C=C1 | 27.3 µM (active) |
| CCCN(CCC)c1c([N+](=O)[O-])cc(C(F)(F)F)c(N)c1[N+](=O)[O-] | 68.4 µM (active) |
| C=CC(=O)OCCn1c(=O)n(CCOC(=O)C=C)c(=O)n(CCOC(=O)C=C)c1=O | 19.3 µM (active) |
| CCCCCCCCn1sc(Cl)c(Cl)c1=O | 30.6 µM (active) |
| CCCCN(CCCC)C(=O)N(CCCC)CCCC | inactive |
| Cc1oc(-c2ccccc2)nc1CCC(=O)c1ccc(CC2SC(=O)NC2=O)cc1 (stereo not given) | inactive |
| O=C(Oc1ccccc1)c1ccccc1C(=O)Oc1ccccc1 | inactive |
| COCCCC/C(=N\OCCN)c1ccc(C(F)(F)F)cc1 | inactive |
| CC(=O)S[C@@H]1CC2=CC(=O)CC[C@]2(C)[C@H]2CC[C@@]3(C)[C@@H](CC[C@@]34CCC(=O)O4)[C@H]12 | inactive |
| Oc1cc2ccccc2c2ccccc12 | 13.7 µM (active) |
| N/C(=N\N=C\c1ccc(Cl)cc1)N/N=C/c1ccc(Cl)cc1 | inactive |
| [Cl][Bi]([Cl])([c]1ccccc1)([c]1ccccc1)[c]1ccccc1 | 19.2 µM (active) |
| O=C(O)c1c(Cl)cccc1Cl | inactive |
| O=c1cccccc1O | inactive |
| CCOC(=O)/C=C(C)/C=C/C=C(C)/C=C/c1c(C)cc(OC)c(C)c1C | inactive |
| CC(C)(C)C(=O)OCOC(=O)C1N2C(=O)CC2S(=O)(=O)C1(C)C (stereo not given) | inactive |
| O=C1c2ccccc2Cc2ccccc21 | inactive |
| c1ccc(CSCc2ccccc2)cc1 | inactive |
